The source of these data is ChEMBL document CHEMBL3433997, “St. Jude Leishmania screening dataset” (2016).

Values joined by “and” are separate entries in the source; they are usually repeats but may differ in a detail not shown here. Equal values may be shown once.

The target of the first assay is Solute carrier family 2, facilitated glucose transporter member 1 (Homo sapiens) (UniProt P11166). In words: ST_JUDE_LEISH: Cytotoxicity at 2uM final concentration against transgenic Leishmania Mexicana promastigotes LmGLUT1 that are glucose transport deficient and complemented with the human glucose transporter GLUT1. Activity is measured by DNA content using SYBR green in vitro. The format is functional.
Chain of Solute carrier family 2, facilitated glucose transporter member 1 (Homo sapiens) (P11166 whole entry): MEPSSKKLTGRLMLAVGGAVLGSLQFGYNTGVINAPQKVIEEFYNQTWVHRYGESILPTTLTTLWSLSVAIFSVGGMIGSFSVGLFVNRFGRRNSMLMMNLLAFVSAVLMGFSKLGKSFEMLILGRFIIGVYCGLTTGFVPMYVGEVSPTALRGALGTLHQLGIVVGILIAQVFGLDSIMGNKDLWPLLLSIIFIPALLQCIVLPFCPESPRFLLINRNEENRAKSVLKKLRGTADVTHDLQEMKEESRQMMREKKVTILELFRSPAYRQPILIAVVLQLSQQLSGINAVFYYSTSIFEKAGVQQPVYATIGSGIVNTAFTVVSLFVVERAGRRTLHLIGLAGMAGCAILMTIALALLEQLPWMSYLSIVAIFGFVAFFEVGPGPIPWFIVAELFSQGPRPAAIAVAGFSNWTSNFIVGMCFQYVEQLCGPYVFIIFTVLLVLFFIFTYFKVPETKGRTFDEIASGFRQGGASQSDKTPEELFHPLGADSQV
Regarding `CC[C@H]1CN2CC[C@H]1C[C@H]2C(O)c1cc(OC)nc2ccccc12` (stereo partly drawn), the inhibition (commonly the relative decrease from the control value, in per cent) is -0.41%.

In the case of `O=C(/C=C/c1cccc(Cl)c1)NC1CCC(CN2CCC(c3c[nH]c4ccccc34)CC2)CC1` (stereo not drawn), the inhibition was 2.39% and 2.9%.

Turning to `COc1ccc(N(c2nc(-c3cc(Cl)ccc3Cl)cs2)C2CCNCC2)cc1`, the inhibition worked out at 0.66%.

On to `Cc1csc(-c2ccc3[nH]cc(C4=CCN(C)CC4)c3c2)n1`, for which the inhibition amounted to 7.46%.

`CC(=O)C1(c2ccccc2)CCN(CCC2(c3ccc(Cl)c(Cl)c3)CN(C(=O)C3CCCC3)CCO2)CC1` (stereo not drawn): the inhibition was determined as 4.09%.

As for `Cc1c(C)c2c(c(C)c1O)CC[C@@](C)(C(=O)NC1CCC(CN3CCC(c4c[nH]c5ccccc45)CC3)CC1)O2` (stereo partly drawn), the inhibition came to 6.35%.

Consider `Cc1[nH]c2ccc(O)cc2c1C1CCN(CC2CCC(NC(=O)/C=C/c3ccc(Cl)c(Cl)c3)CC2)CC1` (stereo not drawn), for which the inhibition amounted to 0.37%.

`CNCCN(C)C(=O)Oc1c(Cl)c(C)nc(C)c1-c1ccc(Oc2ccc(OC(F)(F)F)cc2)cc1`: the inhibition turned out to be 4.11%.

Turning to `Cc1[nH]c2ccc(O)cc2c1C1CCN(CC2CCN(C(=O)/C=C/c3ccc(Cl)c(Cl)c3)CC2)CC1`, the inhibition worked out at 0.92%.

Turning to `CCCCCCC(C)(C)c1cc(O)c2c(c1)OC(C)(C)c1ccncc1-2`, the inhibition came out at 1.05%.

`CC(=O)Nc1ccc(CN2CCC(N(C)c3cc(NC(=O)c4ccc(F)cc4)ccn3)CC2)cc1`: the inhibition worked out at 1.04%.

For `CC[C@H]1CN2CC[C@H]1C[C@H]2[C@H](O)c1ccnc2ccc(OC)cc12`, the inhibition is -0.16%.

On to `O=C(NC1CCC(CN2CCC(c3c[nH]c4ccccc34)CC2)CC1)c1ccc(-c2ccccc2[N+](=O)[O-])o1` (stereo not drawn), for which the inhibition is 3.68%.

`CC[C@H]1CN2CC[C@@H]1C[C@H]2[C@H](O)c1cc(N2CCOCC2)nc2ccc(OC)cc12`: the inhibition is -1.11%.

For `O=C1Nc2cccc3c2C1(CCCCCN1CC=C(c2c[nH]c4ccccc24)CC1)CCC3` (stereo not drawn), the inhibition was determined as 14.1%.

On to `Cn1cc(CN2CCC(CCOC(c3ccccc3)c3ccccc3)CC2)cn1`, for which the inhibition worked out at 12.3%.

As to `CC[C@H]1CN2CC[C@@H]1C[C@H]2[C@H](O)c1cc(-c2cc(Cl)cc(Cl)c2)nc2ccc(OC)cc12`, the inhibition stood at 2.83%.

Turning to `Cc1cccc2[nH]cc(C3CCN(CC4CCC(NC(=O)/C=C/c5ccc(Cl)c(Cl)c5)CC4)CC3)c12` (stereo not drawn), the inhibition came out at 0.63%.

With `O=C(CCCCCc1ccccc1)NC1CCC(CN2CCC(c3c[nH]c4ccccc34)CC2)CC1` (stereo not drawn), the inhibition amounted to 0.89%.

Take `COCCNCc1ccc(-c2ccc(CN(C(=O)Nc3ccccc3)C3CCN(Cc4ccccc4)CC3)cc2)cc1`: the inhibition is 7.17%.

For the compound `OC(CNC1CCCCCCC1)c1ccc(Cl)c(Cl)c1` (stereo not drawn), the inhibition was 1.96%.

`CCCCCCC(C)(C)c1cc(O)c2c3c(c(=O)oc2c1)CCN(Cc1ccccc1)C3`: the inhibition was found to be 3.18%.

Take `COC(=O)c1ccc(CC(C)NCC(O)c2cccc(SC(F)(F)F)c2)cc1` (stereo not drawn): the inhibition is 2.85%.

Turning to `CN1CC=C(C=Cc2c[nH]c3ccccc23)CC1`, the inhibition amounted to 0.96%.

Regarding `CO[C@@H]1C[C@@H](C(=O)Nc2ccccc2)N(c2ccc(C#N)c3ccccc23)C1`, the inhibition amounted to 4.31%.

`CCCCCCC(CC)c1cc(O)c2c(c1)OC(C)(C)c1ccncc1-2` (stereo not drawn): the inhibition turned out to be 3.06%.

Consider `CCOc1ccc(Br)cc1/C=C/C(=O)Nc1ccc2c(c1)C1CCC2N1C` (stereo not drawn), for which the inhibition came to 2.58%.

Take `O=C(c1cc(C(F)(F)F)cc(C(F)(F)F)c1)N1CCC(CCN2CCC3(CC2)C(=O)NCN3c2ccccc2)CC1Cc1ccc(Cl)c(Cl)c1` (stereo not drawn): the inhibition stood at 6.32%.

For `Cc1c(C)c2c(c(C)c1O)CC[C@](C)(C(=O)N1CCC(CN3CCC(c4c[nH]c5ccccc45)CC3)CC1)O2`, the inhibition amounted to 3.34%.

For the compound `CC[C@H]1CN2CC[C@H]1C[C@H]2[C@H](O)c1cc(N2CCCC2)nc2ccc(OC)cc12`, the inhibition is -0.2%.

Turning to `CCCCOC(C(=O)OCC1CCCN1C)(c1ccccc1)c1ccccc1` (stereo not drawn), the inhibition was -0.11%.

As to `CC(=O)C1(c2ccccc2)CCN(CCC(NC(=O)c2cc(C(F)(F)F)cc(C(F)(F)F)c2)c2ccc(Cl)c(Cl)c2)CC1` (stereo not drawn), the inhibition was -0.39%.

As to `CN1CC(c2ccc(Cl)c(Cl)c2)OC1=N` (stereo not drawn), the inhibition was -0.53%.

On to `COC(=O)c1ccc(CC(C)NCC(O)c2ccc(Cl)c(Cl)c2)cc1` (stereo not drawn), for which the inhibition was determined as 6.46%.

Turning to `Cc1c(C)c2c(c(C)c1O)CC[C@@](C)(C(=O)N1CCC(CN3CCC(c4c[nH]c5ccccc45)CC3)CC1)O2`, the inhibition was -0.93%.

For the compound `O=C(/C=C/c1ccc(Cl)c(Cl)c1)NC1CCC(CN2CCC(c3c[nH]c4ccc(O)cc34)CC2)CC1` (stereo not drawn), the inhibition was 1.43% and 1.97%.

With `c1ccc(C(OCCC2CCN(Cc3cccnc3)CC2)c2ccccc2)cc1`, the inhibition amounted to 0.62%.

For the compound `O=C(COc1ccc(Cl)cc1)N1CCC(CN2CCC(c3c[nH]c4ccccc34)CC2)CC1`, the inhibition is -2.1%.

`O=c1c2ccccc2nc(/C=C/c2ccc([N+](=O)[O-])cc2)n1-c1ccccn1`: the inhibition is 10.9%.

The next assay has as its target Hexose transporter 1 (Plasmodium falciparum) (UniProt O97467). In words: ST_JUDE_LEISH: Cytotoxicity at 2uM final concentration against transgenic Leishmania Mexicana promastigotes LmPfHT that are glucose transport deficient and complemented with the Plasmodium falciparum hexose transporter. Activity is measured by DNA content using SYBR green in vitro. In kind it is functional.
For `CC[C@H]1CN2CC[C@H]1C[C@H]2C(O)c1cc(OC)nc2ccccc12` (stereo partly drawn), the inhibition came out at 0.13%.

With `O=C(/C=C/c1cccc(Cl)c1)NC1CCC(CN2CCC(c3c[nH]c4ccccc34)CC2)CC1` (stereo not drawn), the inhibition was 2.82% and 1.43%.

For `COc1ccc(N(c2nc(-c3cc(Cl)ccc3Cl)cs2)C2CCNCC2)cc1`, the inhibition was -0.12%.

As to `Cc1csc(-c2ccc3[nH]cc(C4=CCN(C)CC4)c3c2)n1`, the inhibition turned out to be 9.43%.

In the case of `CC(=O)C1(c2ccccc2)CCN(CCC2(c3ccc(Cl)c(Cl)c3)CN(C(=O)C3CCCC3)CCO2)CC1` (stereo not drawn), the inhibition came out at 3.1%.

For the compound `Cc1c(C)c2c(c(C)c1O)CC[C@@](C)(C(=O)NC1CCC(CN3CCC(c4c[nH]c5ccccc45)CC3)CC1)O2` (stereo partly drawn), the inhibition amounted to 5.08%.

Turning to `Cc1[nH]c2ccc(O)cc2c1C1CCN(CC2CCC(NC(=O)/C=C/c3ccc(Cl)c(Cl)c3)CC2)CC1` (stereo not drawn), the inhibition came to 0.95%.

Regarding `CNCCN(C)C(=O)Oc1c(Cl)c(C)nc(C)c1-c1ccc(Oc2ccc(OC(F)(F)F)cc2)cc1`, the inhibition was found to be 4.04%.

With `Cc1[nH]c2ccc(O)cc2c1C1CCN(CC2CCN(C(=O)/C=C/c3ccc(Cl)c(Cl)c3)CC2)CC1`, the inhibition came out at 0.19%.

For the compound `CCCCCCC(C)(C)c1cc(O)c2c(c1)OC(C)(C)c1ccncc1-2`, the inhibition was determined as 0.83%.

For `CC(=O)Nc1ccc(CN2CCC(N(C)c3cc(NC(=O)c4ccc(F)cc4)ccn3)CC2)cc1`, the inhibition was 2.13%.

With `CC[C@H]1CN2CC[C@H]1C[C@H]2[C@H](O)c1ccnc2ccc(OC)cc12`, the inhibition was 0.87%.

For `O=C(NC1CCC(CN2CCC(c3c[nH]c4ccccc34)CC2)CC1)c1ccc(-c2ccccc2[N+](=O)[O-])o1` (stereo not drawn), the inhibition is 1.85%.

On to `CC[C@H]1CN2CC[C@@H]1C[C@H]2[C@H](O)c1cc(N2CCOCC2)nc2ccc(OC)cc12`, for which the inhibition is -1.44%.

Take `O=C1Nc2cccc3c2C1(CCCCCN1CC=C(c2c[nH]c4ccccc24)CC1)CCC3` (stereo not drawn): the inhibition came to 10.6%.

For the compound `Cn1cc(CN2CCC(CCOC(c3ccccc3)c3ccccc3)CC2)cn1`, the inhibition came out at 9.95%.

As for `CC[C@H]1CN2CC[C@@H]1C[C@H]2[C@H](O)c1cc(-c2cc(Cl)cc(Cl)c2)nc2ccc(OC)cc12`, the inhibition is 2.24%.

For `Cc1cccc2[nH]cc(C3CCN(CC4CCC(NC(=O)/C=C/c5ccc(Cl)c(Cl)c5)CC4)CC3)c12` (stereo not drawn), the inhibition turned out to be 6.74%.

In the case of `O=C(CCCCCc1ccccc1)NC1CCC(CN2CCC(c3c[nH]c4ccccc34)CC2)CC1` (stereo not drawn), the inhibition was -3.78%.

`COCCNCc1ccc(-c2ccc(CN(C(=O)Nc3ccccc3)C3CCN(Cc4ccccc4)CC3)cc2)cc1`: the inhibition was found to be 4.93%.

On to `OC(CNC1CCCCCCC1)c1ccc(Cl)c(Cl)c1` (stereo not drawn), for which the inhibition was 2.06%.

`CCCCCCC(C)(C)c1cc(O)c2c3c(c(=O)oc2c1)CCN(Cc1ccccc1)C3`: the inhibition was 4.84%.

In the case of `COC(=O)c1ccc(CC(C)NCC(O)c2cccc(SC(F)(F)F)c2)cc1` (stereo not drawn), the inhibition is 4.05%.

In the case of `CN1CC=C(C=Cc2c[nH]c3ccccc23)CC1`, the inhibition is 2.14%.

For `CO[C@@H]1C[C@@H](C(=O)Nc2ccccc2)N(c2ccc(C#N)c3ccccc23)C1`, the inhibition was found to be 5.45%.

Take `CCCCCCC(CC)c1cc(O)c2c(c1)OC(C)(C)c1ccncc1-2` (stereo not drawn): the inhibition was determined as 2.42%.

For the compound `CCOc1ccc(Br)cc1/C=C/C(=O)Nc1ccc2c(c1)C1CCC2N1C` (stereo not drawn), the inhibition worked out at 0.43%.

With `O=C(c1cc(C(F)(F)F)cc(C(F)(F)F)c1)N1CCC(CCN2CCC3(CC2)C(=O)NCN3c2ccccc2)CC1Cc1ccc(Cl)c(Cl)c1` (stereo not drawn), the inhibition was 10.7%.

On to `Cc1c(C)c2c(c(C)c1O)CC[C@](C)(C(=O)N1CCC(CN3CCC(c4c[nH]c5ccccc45)CC3)CC1)O2`, for which the inhibition is 4.94%.

In the case of `CC[C@H]1CN2CC[C@H]1C[C@H]2[C@H](O)c1cc(N2CCCC2)nc2ccc(OC)cc12`, the inhibition is -1.79%.

On to `CCCCOC(C(=O)OCC1CCCN1C)(c1ccccc1)c1ccccc1` (stereo not drawn), for which the inhibition turned out to be 1.91%.

Turning to `CC(=O)C1(c2ccccc2)CCN(CCC(NC(=O)c2cc(C(F)(F)F)cc(C(F)(F)F)c2)c2ccc(Cl)c(Cl)c2)CC1` (stereo not drawn), the inhibition was 0.71%.

As for `CN1CC(c2ccc(Cl)c(Cl)c2)OC1=N` (stereo not drawn), the inhibition worked out at 0.23%.

As to `COC(=O)c1ccc(CC(C)NCC(O)c2ccc(Cl)c(Cl)c2)cc1` (stereo not drawn), the inhibition was 3.9%.

Turning to `Cc1c(C)c2c(c(C)c1O)CC[C@@](C)(C(=O)N1CCC(CN3CCC(c4c[nH]c5ccccc45)CC3)CC1)O2`, the inhibition is -1.76%.

For `O=C(/C=C/c1ccc(Cl)c(Cl)c1)NC1CCC(CN2CCC(c3c[nH]c4ccc(O)cc34)CC2)CC1` (stereo not drawn), the inhibition is 0.14% and 2.98%.

As for `c1ccc(C(OCCC2CCN(Cc3cccnc3)CC2)c2ccccc2)cc1`, the inhibition came to 0.06%.

Take `O=C(COc1ccc(Cl)cc1)N1CCC(CN2CCC(c3c[nH]c4ccccc34)CC2)CC1`: the inhibition is -1.7%.

In the case of `O=c1c2ccccc2nc(/C=C/c2ccc([N+](=O)[O-])cc2)n1-c1ccccn1`, the inhibition amounted to 11%.
